Screening data as filed in PubChem.
miR-21 reporter: qHTS Assay for Modulators of miRNAs and/orActivators of miR-21; HeLa miR-21 FLuc reporter, luciferase, 48 h; Potency, µM (titrated, usually from 38.3 µM), hits mostly activators; 340,000 tested, under 10 active;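 further: miR-21 action dims this reporter so a rising signal means less miR-21 action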
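HeLa cells stably expressing CMV-driven firefly luciferase with a downstream miR-21 binding sequence, endogenously expressing miR-21, were treated with titrations (up to about 40uM final) for 48 hours at 37 degree Celsius. Luciferase luminescence was read after lysis.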
TDP1 inh: qHTS Assay for Inhibitors of Tyrosyl-DNA Phosphodiesterase (TDP1); Tyrosyl-DNA phosphodiesterase 1 (Homo sapiens), Q9NUW8; recombinant TDP1, AlphaScreen DNA substrate cleavage; Potency, µM (series often up to 130 µM), hits mostly inhibitors; actives 0.28% (n = 350,000); further: nearly all actives have a fitted effect of over 40% in size
Target sequence (Q9NUW8 whole entry, looked up): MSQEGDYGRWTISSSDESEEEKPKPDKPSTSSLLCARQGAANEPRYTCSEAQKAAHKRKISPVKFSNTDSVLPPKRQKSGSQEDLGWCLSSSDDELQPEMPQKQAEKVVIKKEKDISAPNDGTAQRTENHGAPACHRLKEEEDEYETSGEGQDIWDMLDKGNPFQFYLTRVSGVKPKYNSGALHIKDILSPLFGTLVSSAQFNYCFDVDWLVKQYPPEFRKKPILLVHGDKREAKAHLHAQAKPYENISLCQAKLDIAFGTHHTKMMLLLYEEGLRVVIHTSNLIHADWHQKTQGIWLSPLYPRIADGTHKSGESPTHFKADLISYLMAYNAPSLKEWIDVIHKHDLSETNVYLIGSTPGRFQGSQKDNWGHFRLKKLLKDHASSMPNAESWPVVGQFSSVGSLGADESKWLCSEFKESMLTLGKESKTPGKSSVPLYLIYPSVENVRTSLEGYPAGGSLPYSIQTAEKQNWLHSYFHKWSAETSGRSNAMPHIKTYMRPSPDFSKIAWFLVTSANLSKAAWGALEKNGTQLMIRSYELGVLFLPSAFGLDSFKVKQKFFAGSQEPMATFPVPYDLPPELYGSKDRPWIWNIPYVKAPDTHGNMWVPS
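Enzyme-compound mixtures sat 15 min at room temperature, followed by a 5 min reaction with 15 nM final substrate and 10 min with AlphaScreen beads. Recombinant human Tdp1 was used at 1 nM final.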
TDP1 cell CPT: qHTS for Inhibitors of human tyrosyl-DNA phosphodiesterase 1 (TDP1): qHTS in cells in presence of CPT; actives 12% (n = 420,000); Potency, µM (series often up to 46.2 µM), most hits filed as inhibitors; chicken DT40 Tdp1-/-;hTDP1 cells + 20 nM CPT, ATP luminescence, 48 h; further: nearly all actives have a fitted effect of over 55% in size
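Chicken DT40 Tdp1-/- cells complemented with human TDP1, 400 cells/well, exposed to compounds plus 20 nM camptothecin for at least 48 h at 37 C; viability read as ATP content by CellTiter-Glo luminescence.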
TDP1 cell noCPT: qHTS for Inhibitors of human tyrosyl-DNA phosphodiesterase 1 (TDP1): qHTS in cells in absence of CPT. AID 686978, 2013. DT40 Tdp1-/- hTDP1 cells, no CPT, ATP luminescence, 48 h. Potency, µM (top dose mostly 46.2 µM), hits mostly inhibitors. actives 15% (n = 420,000); further: nearly all actives have a fitted effect of over 55% in size
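No-CPT arm: Tdp1-/-;hTDP1 DT40 cells (400/well) plus compounds, incubated ≥48 hr at 37 °C. Readout CellTiter-Glo luminescence.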
uPA surface inh: qHTS for Inhibitors of Cell Surface uPA Generation; cell surface uPA generation assay, qHTS; Potency, µM (doses to about 38.3 µM), most hits filed as inhibitors; actives 0.31% (n = 330,000); active means well fitted inhibition curve with a large enough effect; inconclusive means small, poorly fitted or top-dose-only effect; inactive means no such curve, though single readings can be large or run the other way; tested in mouse RAW 264.7 cells; further: nearly all actives have a fitted effect of over 55% in size
Hits are given with their value; [ ] = dose if it differs, or a comment. In the library only some 16% were active in any assay of this set; here they are far more common. Unless noted, the call rests on the fitted dose curve; in most records, active means well fitted curve in the direction sought with a large enough effect; inconclusive means small, poorly fitted or top-dose-only effect, or another doubt; inactive means no such curve, though single readings can be large; an effect the other way counts as inactive or inconclusive.

Results for COc1ccccc1C(=O)NCc1ccc2c(c1)CCN2C(=O)c1cccc(C)c1 ?
miR-21 reporter: inactive; TDP1 inh: inactive; TDP1 cell CPT: inconclusive; TDP1 cell noCPT: inconclusive

How did Cc1cccc(-n2cc(-c3ccccc3)c3c(NC(C)C)ncnc32)c1 do in these assays?
miR-21 reporter: inactive; TDP1 inh: inactive; TDP1 cell CPT: 20.6µM; TDP1 cell noCPT: 23.1µM

What do the screens show for `COc1ccccc1C(=O)C1CCCN(C(=O)c2ccccc2C(C)=O)C1` (configuration not stated)?
miR-21 reporter: inactive; TDP1 cell CPT: inactive; TDP1 cell noCPT: inactive; uPA surface inh: inactive

How did CCn1c(=O)c2cc(C(=O)NCCC(C)C)sc2c2ccccc21 do in these assays?
miR-21 reporter: inactive; TDP1 cell CPT: inactive; TDP1 cell noCPT: inconclusive; uPA surface inh: inactive

What do the screens show for `CC(C)Oc1ccc(CNC(=O)c2ccc(NC(=O)N3CC(C)Sc4ccccc43)cc2)cc1` (configuration not stated)?
miR-21 reporter: inactive; TDP1 inh: inactive; TDP1 cell CPT: 21µM; TDP1 cell noCPT: inactive

What do the screens show for `CCc1ccc(OCc2ccccc2C(=O)Nc2ccc3nc(C)cc(N)c3c2)cc1`?
TDP1 inh: inactive; TDP1 cell CPT: 5µM; TDP1 cell noCPT: 3.2µM

Results for CCCC[C@@H]1Cc2[nH][nH]c(=O)c2[C@H](c2ccc3ccccc3c2)O1 ?
TDP1 cell CPT: inactive; TDP1 cell noCPT: 18µM

What do the screens show for `CC(C)c1cnc2c(c1SCC(=O)N1CCCCC1)c(=O)n(C)c(=O)n2C`?
miR-21 reporter: inactive; TDP1 inh: inactive; TDP1 cell CPT: 23µM; TDP1 cell noCPT: inconclusive

What do the screens show for `C#CCOc1ccc(Cl)cc1/C=C1/C(=O)ON=C1C`?
miR-21 reporter: inactive; TDP1 cell CPT: 23µM; TDP1 cell noCPT: inconclusive; uPA surface inh: inactive

What do the screens show for `O=S(=O)(NCC1(N2CCOCC2)CCCCC1)c1ccccc1Cl`?
TDP1 cell CPT: inconclusive; TDP1 cell noCPT: inconclusive; uPA surface inh: inactive

What do the screens show for `CC(C)(C)c1ccc(S(=O)(=O)CCc2ccccn2)cc1`?
miR-21 reporter: inactive; TDP1 inh: inactive; TDP1 cell CPT: inactive; TDP1 cell noCPT: inconclusive; uPA surface inh: inactive

What do the screens show for `COc1ccccc1NC(=O)c1c(NCc2ccc(OC)c(OC)c2OC)sc2c1CCC2`?
miR-21 reporter: inactive; TDP1 inh: inactive; TDP1 cell CPT: inconclusive; TDP1 cell noCPT: 23µM

How did CCOCCc1nnc(NC(=O)CCS(=O)(=O)c2ccccc2)s1 do in these assays?
miR-21 reporter: inactive; TDP1 inh: inactive; TDP1 cell CPT: 21µM; TDP1 cell noCPT: 9.2µM; uPA surface inh: inactive

How did CCCCCn1c(=O)[nH]c2c(c1=O)CCC2 do in these assays?
miR-21 reporter: inactive; TDP1 inh: inactive; TDP1 cell CPT: inactive; TDP1 cell noCPT: inactive; uPA surface inh: inactive

Results for Cc1ccc(S(=O)(=O)CCc2nnc(N)s2)cc1C ?
miR-21 reporter: inactive; TDP1 inh: inactive; TDP1 cell CPT: inactive; TDP1 cell noCPT: inactive; uPA surface inh: inactive

Results for CCOc1ccc(N(CC(=O)NCCSCc2ccco2)S(=O)(=O)c2ccc(C)cc2)cc1 ?
miR-21 reporter: inactive; TDP1 inh: inactive; TDP1 cell CPT: 18µM; TDP1 cell noCPT: inconclusive; uPA surface inh: inactive

How did Cc1ccnc(NC(=O)CCC(=O)N(CC(=O)NC2CCCCC2)C2CCCC2)c1 do in these assays?
miR-21 reporter: inactive; TDP1 cell CPT: inactive; TDP1 cell noCPT: inactive; uPA surface inh: inactive

How did Cc1cccc(-n2ncc3c(NCc4ccco4)ncnc32)c1 do in these assays?
miR-21 reporter: inactive; TDP1 inh: inactive; TDP1 cell CPT: 13µM; TDP1 cell noCPT: 12µM; uPA surface inh: inactive

What do the screens show for `COc1cc(NC(=O)N2CCC(CN3CCCCCC3)CC2)cc(OC)c1OC`?
miR-21 reporter: inactive; TDP1 inh: inactive; TDP1 cell CPT: inactive; TDP1 cell noCPT: inactive

How did O=C(Nc1cccc(S(=O)(=O)N2CCCC2)c1)c1ccc2c(=O)n3c(nc2c1)CCCCC3 do in these assays?
miR-21 reporter: inconclusive; TDP1 inh: inactive; TDP1 cell CPT: 14.6µM; TDP1 cell noCPT: 16.4µM; uPA surface inh: inactive

How did COc1ccc(-n2c(CN3CCC(C)CC3)nc3ccc([N+](=O)[O-])cc3c2=O)c(OC)c1 do in these assays?
miR-21 reporter: inactive; TDP1 inh: inactive; TDP1 cell CPT: 18µM; TDP1 cell noCPT: inconclusive; uPA surface inh: inactive

What do the screens show for `COc1cccc(CNC(=O)CCCn2c(=O)c3cccn3c3cccnc32)c1OC`?
miR-21 reporter: inactive; TDP1 inh: inactive; TDP1 cell CPT: inconclusive; TDP1 cell noCPT: inconclusive

How did O=C(Nc1ncc(Cc2cccc(C(F)(F)F)c2)s1)c1ccc(-c2cccc([N+](=O)[O-])c2)o1 do in these assays?
miR-21 reporter: inactive; TDP1 inh: inactive; TDP1 cell CPT: 15µM; TDP1 cell noCPT: inconclusive; uPA surface inh: inactive

Results for COc1ccc(C(=O)N/N=C/c2sc3ccccc3c2O)cc1 ?
miR-21 reporter: inactive; TDP1 inh: inactive; TDP1 cell CPT: 2.59µM; TDP1 cell noCPT: 3.66µM; uPA surface inh: inactive

How did Cc1nnc(-c2ccc(N3CCCCCC3)c([N+](=O)[O-])c2)o1 do in these assays?
miR-21 reporter: inactive; TDP1 inh: inactive; TDP1 cell CPT: inactive; TDP1 cell noCPT: inconclusive; uPA surface inh: inactive

What do the screens show for `CCOc1ccccc1N(CC(=O)NCCSCc1ccco1)S(=O)(=O)c1ccccc1`?
miR-21 reporter: inactive; TDP1 inh: inactive; TDP1 cell CPT: inconclusive; TDP1 cell noCPT: inconclusive; uPA surface inh: inactive

How did CC1CN(C(=O)CCC(=O)NCc2ccccc2Cl)c2ccccc2S1 (configuration not stated) do in these assays?
miR-21 reporter: inactive; TDP1 cell CPT: inactive; TDP1 cell noCPT: inactive; uPA surface inh: inactive

What do the screens show for `COc1ccc(OC)c(-c2cc(C(=O)Nc3c(C)nn(Cc4ccccc4Cl)c3C)no2)c1`?
miR-21 reporter: inactive; TDP1 inh: inactive; TDP1 cell CPT: 15µM; TDP1 cell noCPT: 23µM

How did COc1ccc(/C=C2\SC(=S)N(CC(=O)NC3C=CS(=O)(=O)C3)C2=O)cc1 (configuration not stated) do in these assays?
miR-21 reporter: inactive; TDP1 inh: inactive; TDP1 cell CPT: 6.51µM; TDP1 cell noCPT: 3.66µM; uPA surface inh: inactive

Results for COc1ccc(Cc2nnc(SCC(=O)N3CCCCC3)o2)cc1 ?
miR-21 reporter: inactive; TDP1 inh: inactive; TDP1 cell CPT: inactive; TDP1 cell noCPT: 23µM; uPA surface inh: inactive

What do the screens show for `CC(C)(C)NC(=O)CCSc1nnc(-c2ccco2)o1`?
miR-21 reporter: inactive; TDP1 inh: inactive; TDP1 cell CPT: inactive; TDP1 cell noCPT: inactive; uPA surface inh: inactive

Results for COc1ccc(CNC(=O)COC(=O)c2c(-c3c(F)cccc3Cl)noc2C)cc1OC ?
miR-21 reporter: inactive; TDP1 inh: inactive; TDP1 cell CPT: inconclusive; TDP1 cell noCPT: inconclusive

How did O=C(CN1Cc2ccccc2OC(c2ccsc2)C1)N1CCN(Cc2ccc3c(c2)OCO3)CC1 (configuration not stated) do in these assays?
TDP1 cell CPT: inactive[9.04 µM]; TDP1 cell noCPT: 23µM
